Counter-ions that a name gives are not always drawn.

Assay [1] has as its system Staphylococcus aureus MW2 delta-mecA (mecA-). Description: normalized GFP fluorescence (growth of mecA- strain) (fraction of control range); higher = more growth of mecA- strain. Particulars: compound concentration: 150 uM; cefoxitin: subinhibitory; fluorescent label: GFP. The procedure, abridged: (§1)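 In 1536-well plates holding 150 μM compound (1.5% DMSO), a 1:1 mix of pre-induced S. aureus MW2 cells was added at 5 µL/well, in one replicate. One strain carried the gene and DsRed, the other lacked the gene and carried GFP, and the LB held a subinhibitory antibiotic dose chosen daily. Plates stood unshaken for 20 h at 37 °C, 90% humidity, before DsRed (540/590) and GFP (485/520) readings, which were scaled per plate to single-strain control medians, with plates high in untreated ratio and rows above DsRed/GFP 10 dropped.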

For assay [2], the system named is Staphylococcus aureus MW2 (mecA+). Description: normalized DsRed fluorescence (growth of mecA+ strain) (fraction of control range); higher = more growth of mecA+ strain. Particulars: compound concentration: 150 uM; cefoxitin: subinhibitory; fluorescent label: DsRed. The method in brief: as §1

Regarding `COC(=O)Nc1nc2cc(C(=O)c3ccc(F)cc3)ccc2[nH]1`, the “normalized GFP fluorescence” value in assay [1] came out at 0.715. Besides, in assay [2], the “normalized DsRed fluorescence” value turned out to be 0.661.

In the case of `CCN(CC)C(=O)/C(C#N)=C/c1cc(O)c(O)c([N+](=O)[O-])c1` [Entacapone], in assay [1], the “normalized GFP fluorescence” value came out at 0.111. In assay [2], the “normalized DsRed fluorescence” value is 1.35.

Regarding `CCCN(CCC)S(=O)(=O)c1ccc(C(=O)O)cc1`, the “normalized GFP fluorescence” value in assay [1] came to 0.462. The “normalized DsRed fluorescence” value in assay [2] came out at 0.343.

As for `CC(C)c1ccc2oc3nc(N)c(C(=O)O)cc3c(=O)c2c1`, the “normalized GFP fluorescence” value in assay [1] came out at 0.212. In addition, the “normalized DsRed fluorescence” value in assay [2] was found to be 0.319.

For `CCCNCC(O)COc1ccccc1C(=O)CCc1ccccc1` (stereo not drawn), in assay [1], the “normalized GFP fluorescence” value was 0.19. Further, in assay [2], the “normalized DsRed fluorescence” value came out at 1.05.

On to `CCOC(=O)[C@H](CCc1ccccc1)N[C@@H](C)C(=O)N1Cc2cc(OC)c(OC)cc2C[C@H]1C(=O)O` [Moexipril HCl], for which the “normalized GFP fluorescence” value in assay [1] turned out to be 0.373. Also, in assay [2], the “normalized DsRed fluorescence” value came out at 0.48.

With `CCc1cn([C@H]2C[C@H](O)[C@@H](CO)O2)c(=O)[nH]c1=O`, the “normalized GFP fluorescence” value in assay [1] was found to be 0.343. Also, in assay [2], the “normalized DsRed fluorescence” value was 0.714.

Take `COC1=CC(=O)C[C@@H](C)[C@]12Oc1c(Cl)c(OC)cc(OC)c1C2=O`: the “normalized GFP fluorescence” value in assay [1] came to 0.227. Further, the “normalized DsRed fluorescence” value in assay [2] stood at 0.425.

As to `CC(C)(Sc1cc(C(C)(C)C)c(O)c(C(C)(C)C)c1)Sc1cc(C(C)(C)C)c(O)c(C(C)(C)C)c1`, the “normalized GFP fluorescence” value in assay [1] stood at 0.792. Moreover, the “normalized DsRed fluorescence” value in assay [2] was determined as 0.839.

`Nc1ncn([C@@H]2O[C@H](CO)[C@@H](O)[C@H]2O)c(=O)n1`: the “normalized GFP fluorescence” value in assay [1] stood at 0.292. Further, the “normalized DsRed fluorescence” value in assay [2] worked out at 0.51.

As to `CCOc1cc([C@@H](CS(C)(=O)=O)N2C(=O)c3cccc(NC(C)=O)c3C2=O)ccc1OC`, in assay [1], the “normalized GFP fluorescence” value was found to be 0.254. In assay [2], the “normalized DsRed fluorescence” value came to 0.579.

Regarding `CNC[C@@H](O)c1ccc(O)c(O)c1` [L-Adrenaline (Epinephrine)], the “normalized GFP fluorescence” value in assay [1] was determined as 0.385. For the same compound, the “normalized DsRed fluorescence” value in assay [2] turned out to be 0.715.

For the compound `CC(C)(CO)[C@@H](O)C(=O)NCCCO`, the “normalized GFP fluorescence” value in assay [1] was 0.406. In addition, in assay [2], the “normalized DsRed fluorescence” value came out at 0.653.

Turning to `CNC[C@H](O)c1ccc(O)c(O)c1`, the “normalized GFP fluorescence” value in assay [1] came to 0.95. The “normalized DsRed fluorescence” value in assay [2] came out at 0.812.

As for `O=C1CC2(CCCC2)CC(=O)N1CCCCN1CCN(c2ncccn2)CC1`, the “normalized GFP fluorescence” value in assay [1] was found to be 0.698. In assay [2], the “normalized DsRed fluorescence” value turned out to be 0.71.

In the case of `CC1=CC(=O)c2ccccc2C1=O`, in assay [1], the “normalized GFP fluorescence” value came to 0.0466. The “normalized DsRed fluorescence” value in assay [2] came to 0.307.

Turning to `CC(C)(S)[C@@H](N)C(=O)O`, the “normalized GFP fluorescence” value in assay [1] turned out to be 0.302. The “normalized DsRed fluorescence” value in assay [2] is 1.21.

As to `c1ccc2[nH]c(-c3cscn3)nc2c1`, the “normalized GFP fluorescence” value in assay [1] stood at 0.302. In assay [2], the “normalized DsRed fluorescence” value was 0.444.

Take `C[N+](C)(C)CCO.[Cl-]`: the “normalized GFP fluorescence” value in assay [1] amounted to 0.657. For the same compound, the “normalized DsRed fluorescence” value in assay [2] was 0.615.

In the case of `COc1ccc(C[C@@H]2c3cc(OC)c(OC)cc3CC[N@+]2(C)CCC(=O)OCCCCCOC(=O)CC[N@@+]2(C)CCc3cc(OC)c(OC)cc3[C@H]2Cc2ccc(OC)c(OC)c2)cc1OC` [Cisatracurium besylate (Nimbex)], the “normalized GFP fluorescence” value in assay [1] amounted to 0.62. The “normalized DsRed fluorescence” value in assay [2] was 0.713.

As for `CC(C)(C)C(=O)OCOP(=O)(COCCn1cnc2c(N)ncnc21)OCOC(=O)C(C)(C)C` [Adefovir Dipivoxil (Preveon, Hepsera)], the “normalized GFP fluorescence” value in assay [1] was 0.38. Besides, the “normalized DsRed fluorescence” value in assay [2] was 0.712.

Turning to `O=C(O)C(=O)O.[NH-][C@@H]1CCCC[C@H]1[NH-].[Pt+2]`, in assay [1], the “normalized GFP fluorescence” value was 0.253. Moreover, the “normalized DsRed fluorescence” value in assay [2] turned out to be 1.17.

Take `CCN(CC)CCNC(=O)c1ccc(N)cc1`: the “normalized GFP fluorescence” value in assay [1] stood at 0.328. Besides, in assay [2], the “normalized DsRed fluorescence” value worked out at 0.696.

On to `Cc1cc2c(s1)Nc1ccccc1N=C2N1CCN(C)CC1`, for which the “normalized GFP fluorescence” value in assay [1] is 0.695. For the same compound, the “normalized DsRed fluorescence” value in assay [2] is 0.803.

Consider `CCC(C)n1ncn(-c2ccc(N3CCN(c4ccc(OCC5COC(Cn6cncn6)(c6ccc(Cl)cc6Cl)O5)cc4)CC3)cc2)c1=O` (stereo not drawn), for which the “normalized GFP fluorescence” value in assay [1] came to 0.389. For the same compound, the “normalized DsRed fluorescence” value in assay [2] was 0.642.

Take `Cc1cc(C(C)(C)C)cc(C)c1CC1=NCCN1`: in assay [1], the “normalized GFP fluorescence” value is 0.345. The “normalized DsRed fluorescence” value in assay [2] turned out to be 0.52.

Take `O=NN(CCCl)C(=O)NCCCl`: in assay [1], the “normalized GFP fluorescence” value worked out at 0.549. Besides, the “normalized DsRed fluorescence” value in assay [2] was determined as 0.898.

`CC1(C)S[C@@H]2[C@H](NC(=O)[C@H](C(=O)O)c3ccsc3)C(=O)N2[C@H]1C(=O)O`: in assay [1], the “normalized GFP fluorescence” value is 0.468. In addition, the “normalized DsRed fluorescence” value in assay [2] came to 0.864.

As to `CCOC(=O)C1=C[C@]2(CC)CCCN3CCc4c(n1c1ccccc41)[C@@H]32`, the “normalized GFP fluorescence” value in assay [1] amounted to 0.593. For the same compound, the “normalized DsRed fluorescence” value in assay [2] is 0.554.

Regarding `CN(C)CC/C=C1/c2ccccc2Sc2ccc(Cl)cc21`, the “normalized GFP fluorescence” value in assay [1] is 0.0199. Moreover, the “normalized DsRed fluorescence” value in assay [2] is 1.12.

In the case of `CC(C)C(=O)Nc1ccc([N+](=O)[O-])c(C(F)(F)F)c1`, the “normalized GFP fluorescence” value in assay [1] is 0.121. For the same compound, the “normalized DsRed fluorescence” value in assay [2] was 1.4.

With `C1CCN2C[C@@H]3C[C@@H](CN4CCCC[C@@H]34)[C@H]2C1`, the “normalized GFP fluorescence” value in assay [1] came to 0.334. Besides, the “normalized DsRed fluorescence” value in assay [2] worked out at 0.556.

Turning to `CN1CCN(C(c2ccccc2)c2ccccc2)CC1`, in assay [1], the “normalized GFP fluorescence” value stood at 0.231. Besides, in assay [2], the “normalized DsRed fluorescence” value stood at 1.32.

As to `CC(=O)NS(=O)(=O)c1ccc(N)cc1`, the “normalized GFP fluorescence” value in assay [1] turned out to be 0.792. Also, the “normalized DsRed fluorescence” value in assay [2] is 0.694.

`CCC1NC(=O)c2cc(S(N)(=O)=O)c(Cl)cc2N1` (stereo not drawn): the “normalized GFP fluorescence” value in assay [1] was determined as 0.601. In addition, the “normalized DsRed fluorescence” value in assay [2] stood at 0.513.

`CC(C)[C@H](N)C(=O)OCC(CO)OCn1cnc2c(=O)nc(N)[nH]c21` (stereo partly drawn): the “normalized GFP fluorescence” value in assay [1] came out at 0.546. Also, the “normalized DsRed fluorescence” value in assay [2] amounted to 0.722.

For the compound `C1N2CN3CN1CN(C2)C3`, the “normalized GFP fluorescence” value in assay [1] came to 0.209. Besides, in assay [2], the “normalized DsRed fluorescence” value was found to be 0.452.

Turning to `O=c1[nH]cnc2c1ncn2[C@@H]1O[C@H](CO)[C@@H](O)[C@H]1O` [Inosine], the “normalized GFP fluorescence” value in assay [1] was determined as 0.197. The “normalized DsRed fluorescence” value in assay [2] was 0.97.

For the compound `CCNC(=O)CCC/C=C\C[C@@H]1[C@@H](/C=C/[C@@H](O)CCc2ccccc2)[C@H](O)C[C@@H]1O` [Bimatoprost], the “normalized GFP fluorescence” value in assay [1] amounted to 0.224. Moreover, in assay [2], the “normalized DsRed fluorescence” value is 0.865.

Source of the values: the supplement of paper PMC7695840.
